An excerpt weighted towards active compounds, which were near 1.1% of everything screened.
HTR5A inv ag: counter-screen for OPRM1-OPRD1 inverse agonists: human HTR5A inverse agonism; 340,000 tested, 0.083% active; inhibition, % at 9.3 µM; P47898; HTR5A cell line, luminescence; in the data active = inhibition mostly above about 23%, no sharp cut-off; inactive = mostly below about 18%;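 also: 0% = cells with DMSO and 100% = no-cell wells with DMSO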
OPRM1-OPRD1 inv: inverse agonists of human mu-delta opioid receptor heterodimerization | P35372+P41143 | cell-based MOR-DOR heterodimer luminescence, inverse agonism | inhibition, % at 9.3 µM | 340,000 tested, 0.21% active | AID 504357; in the data active = inhibition above about 22%, passing the limit was not always enough;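 also: 0% = cells with DMSO and 100% = wells without cells with DMSO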
MOR-DOR ag: OPRM1-OPRD1 heterodimerization agonism; P35372+P41143; cells, luminescence; activation, % at 9.3 µM; 340,000 tested, 0.3% active; AID 504326; in the data active = activation above about 18%;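 also: 0% = vehicle-treated cells and 100% = reference agonist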
HTR5A ag: HTR5A agonism, opioid heterodimer counter-screen; P47898; HTR5A agonist assay, luminescence, cell-based; activation, % at 9.3 µM; 340,000 tested, 0.61% active; AID 504692; in the data active = activation mostly above about 9.5%, no sharp cut-off; inactive = mostly below about 7.6%;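 also: 0% = cells with vehicle only and 100% = reference agonist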
MOR-DOR inv conf: confirmation of human OPRM1-OPRD1 heterodimerization inverse agonists; shares compounds with OPRM1-OPRD1 inv; cells expressing OPRM1/OPRD1 heterodimer, luminescence; inhibition, % at 9.3 µM; 580 tested, 20% active; in the data active = inhibition above about 32%;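 also: 0% = cells with DMSO and 100% = wells lacking cells with DMSO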
HTR5A inv ctr2: inverse agonist of human HTR5A in OPRM1-OPRD1 counter-screen. shares compounds with OPRM1-OPRD1 inv. HTR5A-expressing cells, luminescence, inverse agonism. inhibition, % at 9.3 µM. 580 tested, under 10 active; call rule not given here;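 also: 0% = cells with DMSO and 100% = no-cell wells with DMSO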
* hit, by the source's call; i = inactive; . = no result given.

SMILES | HTR5A inv ag | OPRM1-OPRD1 inv | MOR-DOR ag | HTR5A ag | MOR-DOR inv conf | HTR5A inv ctr2
COc1ccc(NC(C)C(=O)Nc2cccc(S(=O)(=O)N3CCOCC3)c2)cc1OC (configuration not stated) | -10 | -4 | 1 | 4 | . | .
C=C[C@](C)(CC[C@@]1(C)C(C)CC(OC2OC(C)C(OC3OC(COC(C)=O)C(O)C(O)C3O)C(O)C2O)[C@@]2(C)C(C)=CCCC12)OC1OC(C)C(O[C@@H]2O[C@@H](C)C(O)C(O)[C@H]2O)C(O)C1O (some centres not stated) | -5 | 4 | -1 | 1 | . | .
CC(=O)c1cccc(NC(=O)N2CCCCCC2)c1 | -36 | 4 | -1 | 2 | . | .
CC(=O)Nc1ccc(NC(=O)CCC(=O)OCC(=O)c2ccc(C)c([N+](=O)[O-])c2)cc1 | 21* | 57* | -11 | -8 | 36* | 1
O=C(OCC(=O)c1ccc(Cl)cc1Cl)c1cnccn1 | 11 | 40* | -5 | -4 | 18 | 1
COc1ccc(CC(=O)c2cc(OC)c(OC)cc2CC(=O)O)cc1OC | -2 | 20 | -4 | 1 | . | .
Cc1cccc(C)c1N=C1C(=O)Nc2ccccc21 | 28 | 46* | -9 | -7 | -26 | -3
Cc1ccc(S(=O)(=O)N=Nc2c(O)[nH]c3ccccc23)cc1 | 12 | 50* | -8 | -4 | 1 | 17
Cc1ccc(NC(=O)CS(=O)CC(=O)Nc2ccccc2-c2ccc(C)o2)cc1 (configuration not stated) | 8 | 35* | -6 | -3 | 3 | 3
CCNC(=S)NNC(=S)NCc1ccccc1 | 13 | 21 | -4 | -3 | . | .
CCCN(C(=O)c1ccc([N+](=O)[O-])c(C)c1)c1c(N)n(Cc2ccccc2)c(=O)[nH]c1=O | -24 | 2 | 0 | 10 | . | .
Cc1ccc(NC(=O)/C=C/c2ccc(S(=O)(=O)N3CCOCC3)cc2)cc1S(=O)(=O)N(C)C | -12 | -8 | 1 | 3 | . | .
CC(C)C[C@@H](CO)N(Cc1ccccc1)S(=O)(=O)N(Cc1ccccc1)[C@H](CO)CC(C)C | -10 | -53 | 9 | 3 | . | .
CCN(C(=O)COC(=O)C1CCC(C(C)(C)C)CC1)c1c(N)n(Cc2ccccc2)c(=O)[nH]c1=O (configuration not stated) | -6 | -2 | 1 | 2 | . | .
Cc1csc(Cn2c(CN(C)C)nc3ccccc3c2=O)n1 | 5 | 8 | -1 | -1 | . | .
COc1ccc(OC)c(N=C2C(=O)Nc3ccccc32)c1 | 22 | 42* | -8 | -8 | 45* | -3
CC(C)(C)C1CCC(=NNc2nc3ccccc3[nH]2)CC1 (configuration not stated) | 1 | 7 | -1 | -1 | . | .
COCc1cc(C)nc2sc(C(=O)N3CCCCC3)c(N)c12 | 11 | 39* | -7 | 1 | i | 13
NNc1nc2c(-c3cccc(C(F)(F)F)c3)nnn2c2ccccc12 | -14 | -10 | 2 | 4 | . | .
CC(=O)Nc1ccc(O)c(-c2nc3ccccc3s2)c1 | -2 | 26* | -4 | 3 | -47 | -8
Cn1c(SSc2ccc(-c3cccnc3)n2C)ccc1-c1cccnc1 | -1 | 41* | -8 | 0 | 30 | 13
Cc1onc(-c2ccccc2)c1C(=O)OCC(=O)N1CCN(c2ccccc2)CC1 | 8 | 11 | -2 | -3 | . | .
COc1ccc(CNc2nc3nc(C)cc(C)n3n2)cc1OC | 0 | 13 | -3 | 4 | . | .
CSC1=C(C#N)C(c2ccccc2C)C(C#N)=C(N)N1 (configuration not stated) | 7 | 38* | -8 | -2 | 29 | -1
CCc1cccc2c1NC(=O)C2=O | 14 | 61* | -12 | -3 | i | -1
SMILES | HTR5A inv ag | OPRM1-OPRD1 inv | MOR-DOR ag | HTR5A ag | MOR-DOR inv conf | HTR5A inv ctr2
CC1=C(C)CC2C(C1)C(=O)c1ccc(Br)cc1S2(=O)=O (configuration not stated) | -15 | 58* | -10 | 5 | 56* | 4
CCc1nnc(NC(=O)CSc2ccc(-c3nc4ccccc4[nH]3)cn2)s1 | 11 | -1 | 0 | -4 | . | .
O=S(=O)(c1cc(F)ccc1F)N1CCN(C2CCCCC2)CC1 | -4 | 18 | -3 | -5 | . | .
COc1ccc(CCNC(=O)C2CCN(S(=O)(=O)c3ccc(F)cc3)CC2)cc1 | 14 | 2 | -1 | -4 | . | .
COc1ccc2c(c1OC)C(=O)OC2N1C(=O)CC[C@H]1C(=O)Nc1ccc2c(c1)OCO2 (some centres not stated) | 0 | 2 | 0 | 7 | . | .
COCCNC(=O)Cn1c(=O)oc2cc(S(=O)(=O)N3CC(C)CC(C)C3)ccc21 (configuration not stated) | 1 | 15 | -3 | 0 | . | .
CC/C(C)=N\N=C\c1c(O)n(CC)c2cc(C3=NNC(=O)CC3)ccc12 | 21 | 31* | -7 | -5 | 50* | 15

Assay outcomes as filed in PubChem.
